Source: PubChem (several laboratories)
Mtb UGM inh: Mtb UDP-galactopyranose mutase inhibition. P9WIQ1. 0.06% of 320,000 active. purified UGM, fluorescence polarization probe displacement. inhibition, % at 10 µM. AID 504406; in the data active means inhibition above about 10%, passing the limit was not always enough
PriA SSB inh: K. pneumoniae PriA-SSBct interaction inhibition; 0.6% of 430,000 active; AlphaScreen SSBct-PriA binding, biotinylated peptide; inhibition, % at 33 µM; in the data active means inhibition mostly above about 37%, no sharp cut-off; inactive means mostly below about 20%;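 further: plate controls were negative control peptide for no effect and reference peptide for full effect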
Mtb FBA inh: inhibitors of M. tuberculosis fructose-bisphosphate aldolase | P9WQA3 | purified M. tuberculosis FBA, fluorescence read-out | inhibition, % at 1 µM | 2.3% of 360,000 active | AID 588726; in the data active means inhibition above about 27%;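 further: 0% = vehicle and 100% = reference inhibitor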
Target sequence (P9WQA3 whole entry, looked up): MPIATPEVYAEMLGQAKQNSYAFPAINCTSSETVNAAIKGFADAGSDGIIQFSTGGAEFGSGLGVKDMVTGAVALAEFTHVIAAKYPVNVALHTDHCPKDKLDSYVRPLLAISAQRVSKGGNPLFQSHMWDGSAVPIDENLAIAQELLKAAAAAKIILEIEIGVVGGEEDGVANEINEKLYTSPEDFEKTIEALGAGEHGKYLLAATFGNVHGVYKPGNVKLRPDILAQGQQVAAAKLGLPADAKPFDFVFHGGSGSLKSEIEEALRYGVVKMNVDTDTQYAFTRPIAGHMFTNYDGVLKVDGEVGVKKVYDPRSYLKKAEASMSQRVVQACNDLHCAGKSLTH
Mtb bLac sens: beta-lactam sensitization of Mtb H37Rv; M. tuberculosis H37Rv growth with meropenem, percent inhibition; inhibition, % at 25 µM; 0.27% of 330,000 active; AID 434955; call rule not given here;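 further: growth measured after seven days incubation then overnight dye step; 0% = bacteria only wells and 100% = bacteria with antibiotic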
Rv3671c inh: Rv3671c (M. tuberculosis) protease inhibition. P9WHR9. 0.048% of 320,000 active. AID 2606. inhibition, % at 5.96 µM; in the data active means inhibition above about 38%;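 further: extracellular domain of Rv3671c used as enzyme; 0% = enzyme with DMSO and 100% = no enzyme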
GDH-TPI counter: GDH-TPI coupled enzyme inhibition counter-screen | 1.2% of 360,000 active | AID 588335 | inhibition, % at 4.8 µM | GDH-TPI coupled enzyme counterscreen, NADH absorbance; in the data active means inhibition above about 30%;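 further: 0% = DMSO wells and 100% = wells lacking the enzyme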
Starred values were filed as active, the others as inactive. This is a sample that favours compounds with a hit; in the whole collection about 3.2% have one here.

Results for Cc1cc(SCC(=O)Nc2ccc(C(C)(C)C)cc2)nc2ccccc12 ?
PriA SSB inh: 6

How did O=C1c2cccc3c(N4CCCCC4)ccc(c23)C(=O)N1c1ccccn1 do in these assays?
Mtb UGM inh: 10*; PriA SSB inh: -12; Mtb FBA inh: 0; Rv3671c inh: -3; GDH-TPI counter: 3

What do the screens show for `COc1cc2c(cc1OC)-c1cc(Nc3ccc4c(c3)OCCO4)nc(=O)n1CC2`?
Mtb UGM inh: 0; PriA SSB inh: 4; Mtb FBA inh: 3; Mtb bLac sens: 30; Rv3671c inh: -6; GDH-TPI counter: 36*

What do the screens show for `O=C(NN=Cc1cccs1)c1ccccn1`?
PriA SSB inh: 2

What do the screens show for `COc1ccccc1NC(=O)c1cc(-c2ccccn2)nc2ccccc12`?
PriA SSB inh: -11

Results for CC(/C=C/C=C/c1ccccc1)=NNC(=O)c1ccc2c(c1)OCCO2 ?
PriA SSB inh: -2

What do the screens show for `O=S(=O)(Nc1nc2ccccc2nc1NCc1ccco1)c1cccs1`?
Mtb UGM inh: -4; PriA SSB inh: -1; Mtb FBA inh: 6; Mtb bLac sens: -2; Rv3671c inh: -2; GDH-TPI counter: 32*

Results for CC(=O)Nc1ccc(C2=NNC(=Nc3cccc(S(=O)(=O)N(C)C)c3)SC2)cc1 ?
Mtb UGM inh: -1; PriA SSB inh: 53*; Mtb FBA inh: 2; Mtb bLac sens: 11; Rv3671c inh: -13; GDH-TPI counter: 14

What do the screens show for `COc1ccc(CC(=O)NCC#CCOc2cccc(C(F)(F)F)c2)cc1OC`?
PriA SSB inh: 5

Results for O=C(c1cccc(-c2cncc3nccn23)c1)N1CCOCC1 ?
Mtb FBA inh: active; GDH-TPI counter: 8

How did COc1ccc(SCC2CCN(C(=O)c3cccc(N(C)C)c3)CC2)cc1 do in these assays?
PriA SSB inh: 42*

What do the screens show for `Cn1c(=O)cc(OCCCC(=O)N2CCC3(CC2)OCCO3)c2ccccc21`?
Mtb UGM inh: 1; PriA SSB inh: -2; Mtb FBA inh: 1; Mtb bLac sens: -4; Rv3671c inh: -3; GDH-TPI counter: -5

How did Cc1ccc(-c2cc(C(F)F)nc(N3CCOCC3)n2)cc1 do in these assays?
Mtb UGM inh: -3; PriA SSB inh: -9; Mtb FBA inh: 5; Mtb bLac sens: 5; Rv3671c inh: -1; GDH-TPI counter: -2

What do the screens show for `O=C(c1csc(Nc2ccccc2)n1)N1CCN(Cc2ccc3c(c2)OCO3)CC1`?
PriA SSB inh: active

What do the screens show for `Cc1cccn2c(=O)c3cc(C(=O)NC(C)C)c(=N)n(Cc4ccncc4)c3nc12`?
Mtb UGM inh: -4; PriA SSB inh: -2; Mtb FBA inh: active; Mtb bLac sens: -13; Rv3671c inh: 3; GDH-TPI counter: 2

How did O=C(Nc1ccc(-c2ccc3nnc(-c4ccccn4)n3n2)cc1)c1cccnc1Cl do in these assays?
PriA SSB inh: 87*

What do the screens show for `c1ccc2c(c1)ccc1cccnc12`?
PriA SSB inh: 29

Results for Cc1nc2cc(N=Cc3ccc([N+](=O)[O-])s3)ccc2n1-c1ccccc1 ?
PriA SSB inh: 5

Results for CCNC(=O)c1cc2c(=O)n3cccc(C)c3nc2n(Cc2ccc(C)cc2)c1=N ?
Mtb UGM inh: 3; PriA SSB inh: -11; Mtb FBA inh: 112*; Mtb bLac sens: 100; Rv3671c inh: 4; GDH-TPI counter: 4

What do the screens show for `O=C(NCCOc1ccc(Cl)cc1)c1ccc2ccccc2n1`?
Mtb UGM inh: -3; PriA SSB inh: -2; Mtb FBA inh: -2; Mtb bLac sens: 83; Rv3671c inh: -6; GDH-TPI counter: 1

Results for Cc1nc(-c2ccccc2)sc1-c1n[nH]c(=S)n1C ?
Mtb UGM inh: 4; PriA SSB inh: -9; Mtb FBA inh: 0; Mtb bLac sens: 5; Rv3671c inh: 4; GDH-TPI counter: 14

How did COCCCNC(=O)Cn1cc(/C=C(\C#N)C(=O)NC2CCCC2)c2ccccc21 do in these assays?
Mtb UGM inh: -2; PriA SSB inh: -21; Mtb FBA inh: -1; Mtb bLac sens: 6; Rv3671c inh: -8; GDH-TPI counter: 33*

What do the screens show for `CCn1c(=O)c2cc(C(=O)Nc3ccc(OC)cc3OC)sc2c2ccccc21`?
Mtb UGM inh: -2; PriA SSB inh: -1; Mtb FBA inh: 0; Mtb bLac sens: 3; Rv3671c inh: -6; GDH-TPI counter: 0

What do the screens show for `CCc1cc(=O)[nH]c(SCC(N)=O)n1`?
PriA SSB inh: -9
